Screens as filed in PubChem.
CYP2C9 act = activators of human CYP2C9; recombinant CYP2C9, luciferin-H conversion, luminescence; active compounds read high; factor 1 = untreated enzyme, 0 = blocked; 96,000 compounds, 1.4% hits; AID 1024; P11712; activation factor at 5 µM;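 active = activation factor of 2 or more for CYP2C9 at a 5 µM dose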;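 also: 0 = sulfaphenazole-blocked wells and 1 = vehicle-only wells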
CYP2C9 inh = human CYP2C9 inhibition; CYP2C9 Supersomes, luciferin-H conversion, luminescence; inhibition, % at 5 µM; 96,000 compounds, 20% hits;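 active = blocking of liver enzyme CYP2C9 beyond about 50% at 5 µM, limit read from the data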
CYP2C19 activ = cytochrome P450 2C19 (human) activation; recombinant CYP2C19, luciferin-H EGE luminescence; active compounds read high; 0 = fully inhibited enzyme, 1 = untreated enzyme; AID 1025; P33261; activation factor at 5 µM; 96,000 tested, under 10 active;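 active = activation factor of at least 2 at 5 µM in the primary screen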;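 also: 0 = wells with 2.5 mM tranylcypromine and 1 = vehicle-only wells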
CD11b adhes inh = blocks human CD11b/CD18 adhesion to fibrinogen. P05107+P11215. inhibition, % at 10 µM. 93,000 compounds, 0.54% hits. AID 1497. K562 CD11b/CD18 adhesion to fibrinogen, ATPlite luminescence; Mn2+ added to activate the integrin;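 active = primary inhibition of 50% or more at 10 µM, then 40% or more on retest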
CD11b adhes enh = enhancers of human CD11b/CD18 binding to fibrinogen | P05107+P11215 | K562 CD11b/CD18 adhesion to fibrinogen, ATPlite luminescence | activation, % at 10 µM | 93,000 compounds, 0.07% hits | AID 1499;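 active = 10 µM primary screen giving 50% or more activity, confirmed by 40% or more on retest at that dose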
CYP2C19 inhib = blocks human cytochrome P450 2C19 | 96,000 compounds, 21% hits | inhibition, % at 5 µM | CYP2C19 Supersomes, luciferin-H EGE luminescence, 30 min | P33261;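 active = CYP2C19 inhibition above a set limit at 5 µM in the primary screen, cut at about 50% in these data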;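 also: plate controls were negative control wells for no effect and 2.5 mM tranylcypromine positive control for full effect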
* marks the source's active call; other numbers are inactive results; / = no result shown. Sampled rows, rich in hits. Any-hit rate of the full collection: about 28%.

SMILES	CYP2C9 act	CYP2C9 inh	CYP2C19 activ	CD11b adhes inh	CD11b adhes enh	CYP2C19 inhib
O=C(COc1ccccc1)NNc1c2ccccc2nc2ccccc12	3.2*	-222	0.8	/	/	15
CCC1Oc2ccc(C)cc2N(CC(=O)NCc2cc(OC)ccc2OC)C1=O (centres undefined)	0.8	16	0.3	/	/	73*
C=CCN(C(=O)Cn1c(C(=O)OC)cc2oc(C)cc21)c1ccccc1	0.5	48	0.1	1	-4	92*
Cn1c(C(=O)N2CCN(c3cccc(C(F)(F)F)c3)CC2)cc2sccc21	1.6	-62	0.5	8	7	46
COC(=O)CSc1nnnn1-c1ccccc1	1	2	0.4	-9	-4	56*
Cc1ccccc1-n1cnnc1SCC(=O)N1CCN(c2ccccc2)CC1	0.8	22	0.5	12	1	46
COC(=O)CSc1nnc(CNC(=O)c2ccc(OC)cc2OC)n1C	0.9	12	1	-6	-1	-1
O=C(NCc1cccs1)Nc1ccc2c(c1)OCO2	0.8	17	0.5	/	/	52*
O=C(CCCNS(=O)(=O)c1cccs1)N1CCN(c2cccc(Cl)c2)CC1	0.8	24	0.7	21	-3	27
COc1ccc(NCc2nnc(SCC(=O)c3ccc(OC)cc3)n2C)cc1	0.9	12	0.8	13	14	19
CCCn1c2ccccc2c2nnc(SCC(=O)Nc3ncccn3)nc21	0.4	60*	0.5	-20	-2	52*
CC(CN1CCN(C)CC1)OC(=O)c1ccccc1Cl (centres undefined)	1.1	-9	0.9	-3	-3	10
COc1ccccc1NC(=O)CN1CCCCC1	0.6	37	0.9	-4	-2	6
Cn1c(=O)c2c(nc(SCC(=O)OCc3ccccc3)n2C)n(C)c1=O	0.2	80*	0.7	-7	-2	26
N#Cc1ccc(Oc2ccc(C(N)=O)cc2)cc1C#N	0.8	21	0.9	7	-1	10
COc1ccc(/C=N/NC(=O)c2cccc(Br)c2)cc1Cn1cc(Cl)cn1	0.7	28	0.5	/	/	46
O=C(Oc1cc(-c2ccccc2)no1)c1ccc(F)cc1	1.1	-10	1.2	-18	4	-16
O=C(NC(=O)c1ccccc1)NC1(C(F)(F)F)OCCO1	0.6	42	0.2	-6	0	76*
COc1cccc(C2N(c3cccc(Cl)c3)C(=O)C3CCCN32)c1OC (centres undefined)	0.3	70*	0.2	-3	3	78*
C[n+]1cc[nH]c1SCC(=O)c1ccccc1	1.1	-9	0.3	1	-1	72*
CC1CCN(C(=O)CCNS(=O)(=O)c2ccccc2)CC1	0.9	13	0.5	-12	-9	54*
O=S(=O)(/N=C(/Nc1cccc2ccccc12)c1ccccc1)c1cccs1	0.2	84*	0.1	-55	1	90*
COc1ccc(-n2c(=O)c3ccccc3c3ccccc3c2=O)cc1	/	/	/	-2	1	/
COc1ccc2oc3cc(C)[n+]([O-])c(-c4ccc(Br)cc4)c3c2c1	/	/	/	0	-1	/
CCn1c(SCC(=O)n2c(C)c(C)c3ccccc32)nnc1-c1ccco1	1.8	-81	0.1	-14	4	87*
SMILES	CYP2C9 act	CYP2C9 inh	CYP2C19 activ	CD11b adhes inh	CD11b adhes enh	CYP2C19 inhib
O=C(NCc1ccco1)C1(c2ccccc2)CCCC1	0.6	35	0.4	-7	-1	57*
COC(=O)c1oc2ccccc2c1N	1.1	-9	0.9	-46	-1	9
O=C(CCCNC(=O)/C(=C\c1ccc(F)cc1)NC(=O)c1ccccc1)OCc1ccccc1	0.5	46	0.4	/	/	63*
c1ccc(-c2csc(Cc3nnc4n3CCCCC4)n2)cc1	0.9	6	0.8	2	-3	24
COC(=O)CSc1nc(N)c2c3c(sc2n1)CCCC3	0.3	65*	0.1	0	-1	86*
CCOC(=O)CN1C(=O)C(Sc2n[nH]c(-c3ccc(O)cc3)n2)CCc2ccccc21 (centres undefined)	0.1	94*	0.2	12	0	82*
